Reference: PubChem BioAssay (EPA / NIEHS)
The source made the active and inactive calls. The calls were made as follows: active = hit-call score of the fitted dose curve at least 0.9, where 1 is the maximum; inactive = score below 0.9.

test: ATG_GATA_CIS: Attagene CIS-FACTORIAL HepG2 Assay for human GATA Binding Protein (AID 2282944); details: HepG2 GATA cis-element reporter, Attagene multiplex mRNA; actives raise or lower the signal
In short: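 Read-out: fluorescent reporter mRNA fragments resolved by capillary electrophoresis after RT-PCR. Human liver HepG2 cells carried transiently transfected cis-regulated reporter constructs; chemicals incubated 24 h; gain or loss of signal fitted relative to DMSO.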

Row | Compound | outcome
1 | c1ccc2c(c1)Cc1ccccc1-2 | inactive
2 | CN1CCN(c2ccccc2/C=C2\SCCN(c3ccc(Cl)c(Cl)c3)C2=O)CC1 | inactive
3 | FC(F)(I)C(F)(F)C(F)(F)C(F)(F)C(F)(F)C(F)(F)I | inactive
4 | CCC(C)(C)C1CCC(O)CC1 (stereo unspecified) | inactive
5 | CCc1ccc(CCOc2ccc(CC3SC(=O)NC3=O)cc2)nc1 (stereo unspecified) | inactive
6 | CC(C)(C)CC(C)(C)c1ccc(O)c(-n2nc3ccccc3n2)c1 | inactive
7 | CC(C)(C)c1ccc(O)c(C(C)(C)C)c1 | inactive
8 | N#C[C@@H]1CC(F)(F)CN1C(=O)CNC1CC2CCC(C1)N2c1ncccn1 (stereo partly specified) | inactive
9 | NC(=O)N1C(=O)C(C(=O)c2cc(Cl)cs2)c2cc(F)c(Cl)cc21 (stereo unspecified) | inactive
10 | CCCCCCCCCCCCCCCS(=O)(=O)Oc1ccccc1 | inactive
11 | CCCCCCCC(=O)O | inactive
12 | Cc1cc(CCN2CCN(c3nsc4ccccc34)CC2)cc2c1NC(=O)CC2(C)C | inactive
13 | COCC(C)O (stereo unspecified) | inactive
14 | CCCCC(CC)COC(=O)CCCCC(=O)OCc1ccccc1 (stereo unspecified) | inactive
15 | COc1ccc([N+](=O)[O-])cc1N | inactive
16 | CCOC(=O)CC(O)(CC(=O)OCC)C(=O)OCC | inactive
17 | CCCCCCCCC(=O)O | inactive
18 | Cc1cc(C)c(O)c(C)c1 | inactive

Row | Compound | outcome
19 | C#C[C@]1(O)CC[C@H]2[C@@H]3CCC4=CC(=O)CC[C@@H]4[C@H]3CC[C@@]21C | inactive
20 | CCCCC[C@H](O)CC(=O)CCc1ccc(O)c(OC)c1 | inactive
21 | NCC(F)(F)C(F)(F)C(F)(F)C(F)(F)C(F)(F)C(F)(F)C(F)(F)F | inactive
22 | O=[N+]([O-])c1ccc(O)cc1 | inactive
23 | COC(=O)CCCCC(=O)OC | inactive
24 | CC(C)CCCCCCOC(=O)CCCCC(=O)OCCCCCCC(C)C | inactive
25 | CC(C)(C)c1cc(C(C)(C)C)c(O)c(C(C)(C)C)c1 | inactive
26 | CCCCCCCCCCCCN1CCCC1=O | inactive
27 | Oc1cc2ccccc2c2ccccc12 | inactive
28 | C[C@@H]1C[C@H]2[C@@H]3CCC4=CC(=O)C=C[C@]4(C)[C@@]3(F)[C@@H](O)C[C@]2(C)[C@@]1(O)C(=O)COP(=O)(O)O | inactive
29 | COc1cc(CCC(=O)CC(=O)CCc2ccc(O)c(OC)c2)ccc1O | inactive
30 | O=c1c(-c2ccc(O)cc2)coc2cc(O)ccc12 | inactive
31 | CN(C)C=O | inactive
32 | Cc1oc(-c2ccccc2)nc1CCOc1ccc(C[C@H](Nc2ccccc2C(=O)c2ccccc2)C(=O)O)cc1 | inactive
33 | OC1CCC(C2CCCCC2)CC1 (stereo unspecified) | inactive
34 | CCCCCCCCOC(=O)CCCCCCCCC(=O)OCCCCCCCC | inactive
35 | CC(O)C(=O)O (stereo unspecified) | inactive
36 | CCc1nn(C2CCCCC2)c2cc(C3(C#N)CCC(C(=O)O)CC3)ccc12 (stereo unspecified) | inactive
